Screening data (PubChem BioAssay)
Compounds with a hit are over-represented: about 4.1% of the library has one in this group of screens.
TRPM1 prom inh = inhibitors of MITF-driven TRPM1 promoter in melanoma cells | 330,000 compounds, 0.83% hits | inhibition, % at 12.5 µM | SK-MEL-5 TRPM1 promoter luciferase, 24 h;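 active = mean inhibition across replicates of 60% or more, whatever share of single replicates reaches that level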
EBV LMP1 NFkB = reduces LMP1-driven NF-kappaB luciferase signal; 350,000 compounds, 0.69% hits; inhibition, % at 12.5 µM; LMP1-induced NF-kappaB luciferase reporter cells, luminescence; in the data active = inhibition above about 41%;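 also: 0% = neutral control wells and 100% = reference inhibitor control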
TROY NFkB inh = TROY signaling inhibition. Q293 LMP1-TROYcd NF-kB luciferase reporter, 4 h. inhibition, % at 10 µM. 360,000 compounds, 0.98% hits. AID 1347056;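 active = compounds whose plate-normalised and pattern-corrected inhibition of the luciferase reporter signal at the single screening dose is 50% or more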
TWEAK Fn14 block = blocks TWEAK-Fn14 interaction in a reporter cell assay; AID 1159606; inhibition, % at 10 µM; 360,000 compounds, 2% hits; TWEAK-stimulated Fn14 reporter cells, luciferase luminescence, 8 h; in the data active = inhibition above about 50%
Shn3 3UTR inh = reduces Shn3 3'UTR luciferase signal in osteoblasts; AID 588674; Clone20 osteoblast Shn3 3'UTR firefly luciferase, 24 h; inhibition, % at 12.5 µM; 360,000 compounds, 0.52% hits;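 active = mean inhibition of at least 75% with every replicate also reaching 75%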;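 also: 0% = median of neutral control wells and 100% = pilot-screen positive control compound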
Peg3 promoter = reduces Peg3 promoter-driven luciferase expression in HeLa; HeLa PEG-Prom luciferase reporter, luminescence, overnight; inhibition, % at 20 µM; 360,000 compounds, 1.7% hits;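 active = inhibition of at least 50% at 20 µM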
* hit, by the source's call.

O=C(Nc1ccc(NC(=O)c2ccc3c(c2)OCCO3)cc1)c1ccccc1 was read as TRPM1 prom inh 0, EBV LMP1 NFkB 19, TROY NFkB inh 16, TWEAK Fn14 block -41, Shn3 3UTR inh 3 and Peg3 promoter 100*.
COc1cc(SC#N)ccc1N=Cc1c(C)[nH]n(-c2ccc(Cl)cc2)c1=O was read as TRPM1 prom inh 45, EBV LMP1 NFkB -92, TROY NFkB inh -26, TWEAK Fn14 block -42, Shn3 3UTR inh 68 and Peg3 promoter 56*.
`Cc1cc(C)c(C(=O)/C=C/c2ccc(C(C)C)cc2)c(=O)[nH]1` gave TRPM1 prom inh 15, EBV LMP1 NFkB 26, TROY NFkB inh 55*, TWEAK Fn14 block 93*, Shn3 3UTR inh -16 and Peg3 promoter 68*.
Screening Cc1cccc(C(=O)Nc2nc(C)c(C(=O)Nc3ccc4c(c3)CCC4)s2)c1 returned TRPM1 prom inh 12, EBV LMP1 NFkB 20, TROY NFkB inh 8, TWEAK Fn14 block 52*, Shn3 3UTR inh -73 and Peg3 promoter -42.
For Cc1ccc(N(NC(=O)C(O)(c2ccccc2)c2ccccc2)C(=O)CCl)cc1 the results were TRPM1 prom inh 29, EBV LMP1 NFkB -4, TROY NFkB inh -12, TWEAK Fn14 block 46, Shn3 3UTR inh 3 and Peg3 promoter 103*.
`CC(C)N(Cc1nccn1C)C(=O)c1cc(COc2ccc3ncccc3c2)on1` gave TRPM1 prom inh 9, EBV LMP1 NFkB -5, TROY NFkB inh 4, TWEAK Fn14 block 21, Shn3 3UTR inh 44 and Peg3 promoter -11.
`c1coc(-c2ccc3nncn3c2)c1` gave TROY NFkB inh -2, TWEAK Fn14 block 20, Shn3 3UTR inh 10 and Peg3 promoter -10.
CN(CC(=O)NC1CCCCC1)S(=O)(=O)c1ccc(Cl)cc1 was read as TRPM1 prom inh 9, EBV LMP1 NFkB 16, TROY NFkB inh -7, TWEAK Fn14 block -10, Shn3 3UTR inh 2 and Peg3 promoter 91*.
`COc1ccc2cc(CNCCOCCOCCNCc3ccc4cc(OC)ccc4c3)ccc2c1` gave TRPM1 prom inh 91*, EBV LMP1 NFkB -54, TROY NFkB inh 58*, TWEAK Fn14 block -68, Shn3 3UTR inh 96* and Peg3 promoter 109*.
`Cc1cc(C)cc(N(C(=O)c2nsc(Cl)c2Cl)C(C(=O)NC2CCCC2)c2ccc(O)cc2)c1` (centres undefined) gave TRPM1 prom inh 17, EBV LMP1 NFkB -2, TROY NFkB inh 23, TWEAK Fn14 block 20, Shn3 3UTR inh 11 and Peg3 promoter 60*.
For Cc1cc(C(=O)COC(=O)c2n[nH]c3ccccc23)c(C)n1C the results were TRPM1 prom inh -1, EBV LMP1 NFkB 16, TROY NFkB inh -53, TWEAK Fn14 block 35, Shn3 3UTR inh -23 and Peg3 promoter -132.
For Cc1cc(C(=O)Nc2ccc3c(c2)CCC3)c2ccccc2n1 the results were TRPM1 prom inh 8, EBV LMP1 NFkB -2, TROY NFkB inh 12, TWEAK Fn14 block -14, Shn3 3UTR inh 0 and Peg3 promoter 3.
For S=C(NCCC(c1ccccc1)c1ccccc1)Nc1ccc(Cl)cc1 the results were TRPM1 prom inh 5, EBV LMP1 NFkB 1, TROY NFkB inh 45, TWEAK Fn14 block 62*, Shn3 3UTR inh -3 and Peg3 promoter 55*.
Screening Cc1cc(C)n(C(=O)CN2C(=O)c3ccccc3C2=O)n1 returned TRPM1 prom inh 3, EBV LMP1 NFkB 5, TROY NFkB inh -10, TWEAK Fn14 block 21, Shn3 3UTR inh -45 and Peg3 promoter -4.
For CC(=O)Nc1ccc(NC(=O)Cn2nc(C(=O)Nc3ccc(C)cc3)ccc2=O)cc1 the results were TRPM1 prom inh -5, EBV LMP1 NFkB -2, TROY NFkB inh -3, TWEAK Fn14 block -7, Shn3 3UTR inh 5 and Peg3 promoter 14.
Screening CCOC(=O)C1=C(O)c2ccccc2C(=O)/C1=C\c1ccc(C)cc1 returned TRPM1 prom inh 50, EBV LMP1 NFkB -3, TROY NFkB inh 33, TWEAK Fn14 block 34, Shn3 3UTR inh 59 and Peg3 promoter 75*.
COc1cccc(/C=C/C(=O)OCC(=O)N(C)CC(=O)Nc2ccccc2Cl)c1OC was read as TRPM1 prom inh 19, EBV LMP1 NFkB 1, TROY NFkB inh -12, TWEAK Fn14 block 4, Shn3 3UTR inh -39 and Peg3 promoter 2.
`c1ccc(Nc2ccccn2)cc1` gave TRPM1 prom inh -11, EBV LMP1 NFkB -9, TROY NFkB inh -24, TWEAK Fn14 block -7, Shn3 3UTR inh -4 and Peg3 promoter -10.
Cc1ccccc1N=Cc1c(O)n(-c2nccs2)c(=O)c2ccccc12 was read as TRPM1 prom inh 0, EBV LMP1 NFkB 7, TROY NFkB inh 0, TWEAK Fn14 block 5, Shn3 3UTR inh -21 and Peg3 promoter 1.
For Cc1ccc(Nc2nc(-c3ccccc3)cs2)nc1 the results were TRPM1 prom inh -1, EBV LMP1 NFkB -59, TROY NFkB inh 35, TWEAK Fn14 block 75*, Shn3 3UTR inh 14 and Peg3 promoter -142.
COCCN(C(=O)COC(=O)Cc1coc2cc3c(cc12)CCC3)c1c(N)n(Cc2ccccc2)c(=O)[nH]c1=O was read as TRPM1 prom inh 4, EBV LMP1 NFkB 6, TROY NFkB inh -10, TWEAK Fn14 block -4, Shn3 3UTR inh -6 and Peg3 promoter -8.
Screening COc1cccc(-c2nnc3n2N=C(c2cc(OC)ccc2OC)CS3)c1 returned TRPM1 prom inh 12, EBV LMP1 NFkB 7, TROY NFkB inh 13, TWEAK Fn14 block 14, Shn3 3UTR inh 11 and Peg3 promoter 35.
For Clc1ccc(-c2csc3ncnc(N4CCc5ccccc5C4)c23)cc1 the results were TRPM1 prom inh -33, EBV LMP1 NFkB -19, TROY NFkB inh 55*, TWEAK Fn14 block 78*, Shn3 3UTR inh -9 and Peg3 promoter 35.
For O=C(N/N=C/c1ccccc1Br)c1cccc(S(=O)(=O)N2CCOCC2)c1 the results were TRPM1 prom inh 3, EBV LMP1 NFkB -1, TROY NFkB inh -38, TWEAK Fn14 block -10, Shn3 3UTR inh 9 and Peg3 promoter -2.
`CC1CN(C(=O)c2ccccc2OCc2ccccc2Cl)CC(C)O1` (centres undefined) gave TRPM1 prom inh 1, EBV LMP1 NFkB -3, TROY NFkB inh -16, TWEAK Fn14 block -1, Shn3 3UTR inh -7 and Peg3 promoter 1.
Screening CCCCCCCCCS(=O)(=O)N/N=C/c1cccc([N+](=O)[O-])c1 returned TRPM1 prom inh 6, EBV LMP1 NFkB -4, TROY NFkB inh 51*, TWEAK Fn14 block 18, Shn3 3UTR inh 2 and Peg3 promoter 10.
For O=C1NN(c2ccccc2)C(=O)/C1=C/c1ccc(-c2ccc(Cl)c(C(=O)O)c2)o1 the results were TRPM1 prom inh -11, EBV LMP1 NFkB -15, TROY NFkB inh 4, TWEAK Fn14 block -9, Shn3 3UTR inh -24 and Peg3 promoter 13.
NNC(=O)c1cccc(O)c1 was read as TRPM1 prom inh 11, EBV LMP1 NFkB 7, TROY NFkB inh -8, TWEAK Fn14 block 3, Shn3 3UTR inh -10 and Peg3 promoter 7.
